# The supplement of paper PMC3842684
# What was measured:
# [1] = tested on: P. falciparum NF54-pfs16-GFP early (I-III) stage gametocytes; experiment: relative % inhibition of viable gametocyte number; higher = more gametocytocidal; conditions: stage: early (I-III) gametocyte, incubation 72 h
# Procedure, shortened: (§1)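 NF54 pfs16-GFP gametocytes, magnet-isolated at early (I/IIa, day 2) or late (day 8) stage, were plated at 10% parasitaemia, 0.1% haematocrit in 384-well poly-D-lysine imaging plates with compound in duplicate at 5 or 0.5 µM. Plates were incubated 72 h at 37°C, 5% CO2, 5% O2, then overnight with MitoTracker Red. Confocal imaging counted elongated GFP objects with MitoTracker signal above cut-off as viable gametocytes. Relative inhibition was normalised to in-plate vehicle and positive-control wells.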
# [2] = tested on: P. falciparum NF54-pfs16-GFP late (IV-V) stage gametocytes; experiment: as above; conditions: stage: late (IV-V) gametocyte, incubation 72 h
# Procedure, shortened: as §1
SMILES,relative % inhibition ([1]; 0.5 µM),relative % inhibition ([1]; 5 µM),relative % inhibition ([2]; 0.5 µM),relative % inhibition ([2]; 5 µM)
COc1cccc(C(=O)NC(c2ccc(C)cc2)c2cc(Cl)c3cccnc3c2O)c1 (stereo unspecified),12.4%,82.5%,46.5%,65.2%
CCCOCc1cc(CN2CCN(c3cccc(Cl)c3)CC2)c(O)c2ncccc12,14%,91.3%,-7.95%,102%
CCOC(=O)C1CCN(C(=O)CN2C(=O)c3ccccc3C2c2c[nH]c3ccccc23)CC1 (stereo unspecified),7.45%,98.3%,28.9%,63.3%
COc1ccc(C2C(C(=O)Nc3cccc(OC)c3)c3ccccc3C(=O)N2C2CCCCC2)cc1 (stereo unspecified),15.6%,87.5%,5.71%,78.2%
CCN(CC)c1cc(C)c2cc(NC(=O)c3cccc(OC)c3)ccc2n1,15.1%,16.1%,-0.167%,86.7%
CCOc1ccc(CCNC(=O)c2cccs2)cc1OCC,-1.74%,30.1%,-6.65%,16.1%
CCOc1ccccc1CNC(=O)C1c2ccccc2C(=O)N(CC(C)C)C1c1cccs1 (stereo unspecified),6.2%,54.1%,-4.49%,-12.6%
CCN(CC)CCCNc1ccnc2cc3ccccc3cc12,11%,-7.44%,-7.72%,-8.3%
OC1=C2C(=Nc3ccccc3SC2c2ccc(Br)cc2)c2ccccc21 (stereo unspecified),3.13%,35.9%,71.4%,73%
Oc1ccccc1CN1CCN(C(c2ccccc2)c2ccccc2)CC1,13.3%,98.5%,28.3%,78.5%
CC(=O)c1sc(NC(=O)Nc2ccc(C)cc2C)nc1C,30.3%,63.7%,-2.19%,-29.6%
Cc1ccc(OCCCCCCNCCO)c(C)c1,2.04%,30.1%,-16.2%,-15.5%
O=C(Nc1ccc(-c2nc3cc(NC(=O)c4ccc(Cl)cc4)ccc3[nH]2)cc1)c1ccc(Cl)cc1,6.74%,48.5%,-5.09%,24.8%
CCn1c(CN2CCN(Cc3ccccc3)CC2)nc2cc(NC(=O)c3cccs3)ccc21,-11.6%,9.85%,28.5%,50.7%
O=C(Nc1cccc(-c2nc3ccccc3[nH]2)c1)c1cccc(NC(=O)c2ccco2)c1,12.9%,20.8%,-1.52%,0.95%
CC(C)(C)CC(C)(C)NCC(O)COc1ccc2c(c1)CCC2 (stereo unspecified),-11.4%,78.8%,17.6%,20.4%
COc1ccccc1CNC(=O)C1c2ccccc2C(=O)N(CC(C)C)C1c1cccs1 (stereo unspecified),-0.661%,31.9%,-10.4%,-4.52%

SMILES,relative % inhibition ([1]; 0.5 µM),relative % inhibition ([1]; 5 µM),relative % inhibition ([2]; 0.5 µM),relative % inhibition ([2]; 5 µM)
CC(=O)c1ccc(NC(=O)CSc2nc(-c3ccccc3Cl)ns2)cc1,3.99%,39.1%,22.2%,5.88%
O=C(O)C1Cc2c([nH]c3ccccc23)C(c2ccc(Cl)cc2Cl)N1 (stereo unspecified),-10.4%,-20.9%,6.2%,1.16%
COc1nc(Nc2ccc(C(C)C)cc2)nc(OC)n1,24.9%,0.105%,-0.358%,-10.9%
O=c1cc(NC2CCN(CCCc3ccccc3)CC2)c2cc(Cl)ccc2o1,10.6%,79.8%,-5.8%,-6.17%
O=C(NC1CCCCC1)C(c1cccs1)N(CCc1ccccc1)C(=O)c1ccco1 (stereo unspecified),0.574%,17.5%,5.55%,6.74%
CCN1CCN(c2cc(C)c3cc(NC(=O)c4ccc(OC)c(OC)c4)ccc3n2)CC1,11.4%,14.1%,-6.56%,3.96%
Cc1sc2ncnc(Sc3nc4ccccc4[nH]3)c2c1C,89.7%,91.1%,30.6%,94.5%
CCc1ccc(Nc2cc(C)c3ccc(O)cc3n2)cc1,1.9%,99.6%,16.3%,56.6%
c1ccc(Cn2c(N=Nc3c(Nc4ccccc4)ccc4ccccc34)nc3ccccc32)cc1,62.1%,106%,102%,100%
CCc1ccc(CNCC(O)c2ccccc2)cc1 (stereo unspecified),9.08%,44.3%,3.65%,11.4%
Oc1c(CN2CCN(c3ccccc3F)CC2)cc(Br)c2cccnc12,15.7%,89.8%,22.3%,79.5%
C=C(C)CCC(C)N1CCC(N2CCC(C(=O)NCCc3ccccc3)CC2)CC1 (stereo unspecified),-2.27%,49.4%,-12.5%,-42.7%
Cc1ccnc(NC(c2cccc(OCc3ccccc3)c2)c2ccc3cccnc3c2O)c1 (stereo unspecified),14.9%,96.4%,9.51%,57.2%
CCOC(=O)c1cnc2ccc(CC)cc2c1O,-8.43%,42.6%,73.6%,79.8%
CCN(CC)c1ccc(NC(=O)c2cccs2)cc1,-1.58%,-23.9%,16.7%,43.6%
O=C(Nc1ccc(-c2nc3ccccc3[nH]2)cc1)c1ccc(Cl)c(Cl)c1,14.9%,-3.57%,0.0958%,-12%
CCCc1c(C)nc2ccccc2c1O,-8.06%,15.7%,56.5%,72.3%
